PubChem BioAssay (NCATS)
Results filed as inconclusive are left out. The source made the active and inactive calls. The call rests on the fitted dose curve; in most records, active means well fitted cell-killing curve with a large enough effect; inconclusive means small, poorly fitted or top-dose-only effect; inactive means flat fitted curve, though single readings scatter. Positions of bridges follow the written chain, without caps; N, C: chain ends. Non-standard residues stand in square brackets, D forms with d. Residues, ends and D or L forms follow the SMILES beside them. ξ: configuration not given here. *: point of attachment. Octanoyl(6-Me) = CCC(C)CCCCC(=O)*; ξThr(3R) = C[C@@H](O)C(N)C(=O)O; dDab = NCC[C@@H](N)C(=O)O; Dab = NCC[C@H](N)C(=O)O; Cbz = O=C(OCc1ccccc1)*

Test: qHTS of pediatric cancer cell lines to identify multiple opportunities for drug repurposing: Primary screen for TC32 cells (AID 1347089); further: nearly all actives have a fitted effect of over 60% in size
Conditions: TC32 Ewing sarcoma viability, CellTiter-Glo luminescence, 48 h; series mostly up to 45.8 µM; activity change, negative = cytotoxic: at the top concentration
From the text: Drug repurposing or repositioning has been offered as a strategy for drug development in oncology programs. This approach has special potential for childhood cancers and other rare or orphan diseases, where the expected return on new drug development has been a disincentive to pharmaceuticals.
In this project we exploit the poly-pharmacology of drugs to discover new indications via phenotypic screening of a panel of 19 well-characterized cell lines derived from solid tumors seen in children and adolescents. The goal is to identify approved drugs with previously unrecognized anticancer properties that has the potential to reveal new mechanisms and biological processes involved in carcinogenesis or drug resistance. We employed a titration-based paradigm (quantitative high-throughput screening or qHTS), where all compounds were tested at multiple concentrations for their effect on cell viability. Concentration-response curves (CRCs) were derived directly from the primary screen, and both potency and efficacy values were used to identify compounds with robust bioactivity profiles. We screened the NIH Chemical Genomics Center (NCGC) Pharmaceutical Collection (NPC) and Mechanism Interrogation Plate (MIPE) small molecule collections of approved and investigational compounds against these cell lines; and measured metabolically active cells after 48 hours of compound treatment as a proxy for cell viability.
Assay Submitter: Nathalia J. Martinez, National Center for Advancing Translational Sciences, National Institutes of Health, Rockville, MD, USA; email: natalia.martinez@nih.gov
[1] Shen, M et al. Quantitative high-throughput phenotypic screening of pediatric cancer cell lines identifies multiple opportunities for drug repurposing. Oncotarget 2017 Dec 19;9(4):4758-4772. PMID 29435139.
The cells were obtained from University of North Carolina (UNC), Pediatric Preclinical Testing Program (PPT), and Coriell Institute (CI).
qHTS cell viability assay:
Cells were assayed in growth media at a density of 500-1,000 cells/well. Five microliters of cells were dispensed into 1,536-well, white, solid-bottom, TC-treated plates (Greiner Bio One) using a multidrop dispenser and incubated at 37 degrees C, 5% CO2, under a humidified atmosphere for 5 hours. Twenty-three nanoliters of compounds and controls (neutral control DMSO or positive control bortezomib at final concentration of 2.3 uM) were subsequently transferred by Kalypsys pintool. For primary screens, the MIPE collection was tested at 11-point dilutions (final concentrations range from 0.78 nM to 46 µM) and the NPC collection at 8-point dilutions (final concentrations range from 0.59 nM to 46 µM). Compounds tested in follow-up screens were assayed at 11-point dilutions. Cells were incubated for 48 hours, followed by addition of 3 uL of CellTiter-Glo (Promega). After a 15min incubation at room temperature, samples were analyzed for luminescence intensity using a ViewLux High-throughput CCD imager equipped with clear filters.
On the % scale 0 is the no-effect control and ±100 the full control effect; potency means the concentration at half of the fitted maximal effect.

SMILES	Potency	activity change, negative = cytotoxic
C[C@@]12C(=O)OC(=O)[C@@]1(C)C1CCC2O1	13100 nM (active)	
C[C@@H]1C(=O)O[C@H]2CC34[C@H]5C[C@@H](C(C)(C)C)C36[C@H](OC(=O)[C@@H]6O)O[C@@]4(C(=O)O5)[C@]21O (stereo not given in full)		3.38% (inactive)
OCC(O)C(O)C(O)CO (stereo not given)		2.98% (inactive)
CCOC(=O)N1CCN([N+]([O-])=NOc2ccc([N+](=O)[O-])cc2[N+](=O)[O-])CC1		6.42% (inactive)
CC(=O)OC[C@@H]1O[C@@H](n2ccc(=O)[nH]c2=O)[C@H](OC(C)=O)[C@H]1OC(C)=O		3.17% (inactive)
COc1ccc2cc([S+]([O-])Cc3ncc(C)c(OC)c3C)nc2c1		-5.25% (inactive)
C#C[C@]1(O)CC[C@@H]2[C@@H]3CCc4cc(O)ccc4[C@H]3CC[C@@]21C		-4.62% (inactive)
C[C@H](NC(=O)[C@@H](O)c1cc(F)cc(F)c1)C(=O)N[C@@H]1C(=O)N(C)c2ccccc2-c2ccccc21		9.03% (inactive)
COc1cccc2c1C(=O)c1c(O)c3c(c(O)c1C2=O)C[C@@](O)(C(=O)CO)C[C@@H]3O[C@H]1C[C@H](N)[C@H](OC2CCCCO2)[C@H](C)O1 (stereo not given in full)	3700 nM (active)	
COC[C@H](NC(=O)c1cnc(C)s1)C(=O)N[C@@H](COC)C(=O)N[C@@H](Cc1ccccc1)C(=O)[C@@]1(C)CO1	587 nM (active)	
CCOC(=O)[C@@H](N)Cc1ccc(-c2cc(O[C@H](c3ccc(Cl)cc3-n3ccc(C)n3)C(F)(F)F)nc(N)n2)cc1		4.83% (inactive)
CC(C)(O)CC[C@@H](O)[C@](C)(O)[C@H]1CC[C@@]2(O)C3=CC(=O)[C@@H]4C[C@@H](O)[C@@H](O)C[C@]4(C)[C@@H]3CC[C@]12C		3.11% (inactive)
CNC(=O)Nc1ccc(-c2nc(N3CC4CCC(C3)O4)c3cnn(C4CCC5(CC4)OCCO5)c3n2)cc1	26.2 nM (active)	
NC[C@H]1O[C@H](O[C@H]2[C@@H](O)[C@@H](O[C@H]3O[C@H](CO)[C@@H](O)[C@H](N)[C@@H]3O)[C@H](N)C[C@@H]2N)[C@H](N)C[C@H]1O		9.03% (inactive)
COc1cc(C)c(C=CC(C)=CC=CC(C)=CC(=O)O)c(C)c1C		0.521% (inactive)
C[C@@]12C[C@@]3(O)O[C@@H](O1)[C@]1(COC(=O)c4ccccc4)[C@@H]3C[C@@]12O[C@@H]1O[C@H](CO)[C@@H](O)[C@H](O)[C@@H]1O		2.19% (inactive)
CC(=O)[C@]1(O)Cc2c(O)c3c(c(O)c2[C@@H](O[C@H]2C[C@H](N)[C@@H](O)[C@H](C)O2)C1)C(=O)c1ccccc1C3=O	587 nM (active)	
CC(C)(O)Cn1c(NC(=O)c2ccc(-c3cn[nH]c3)s2)nc2cc(CN3CCOCC3)ccc21	8290 nM (active)	
CNC(=O)c1cccc(-c2ccc3c(N4CCOC[C@H]4C)nc(N4CCOC[C@H]4C)nc3n2)c1	523 nM (active)	
C[C@H]1COc2c(N3CCN(C)CC3)c(F)cc3c(=O)c(C(=O)O)cn1c23		4.15% (inactive)

SMILES	Potency	activity change, negative = cytotoxic
NC(=O)Nc1cc(-c2ccc(CN3CCOCC3)cc2)sc1C(N)=O	523 nM (active)	
OC[C@H]1OC(O)C[C@@H](O)[C@H]1O (stereo not given in full)		14.5% (inactive)
NC(=O)c1cccc(-c2cccc(OC(=O)NC3CCCCC3)c2)c1		14.2% (inactive)
Cn1cc(C[C@@H](N)C(=O)O)c2ccccc21		1.91% [at 16 µM] (inactive)
CC(C)C[C@@H](C=O)NC(=O)[C@H](CC(C)C)NC(=O)[C@H](CC(C)C)NC(=O)OCc1ccccc1 (Cbz-Leu-Leu-Leu-aldehyde)	2340 nM (active)	
CC(O)(C#Cc1ccc2c(c1)N(c1nc(N)ncc1Cl)CC2)c1nccs1 (stereo not given)		-2.31% (inactive)
CC(Oc1ccc(O)cc1)(P(=O)(O)O)P(=O)(O)O		-0.387% (inactive)
N=c1ccn2c(n1)O[C@H]1[C@@H](O)[C@@H](CO)O[C@H]12	1040 nM (active)	
CC(C)OC(=O)[C@H](C)N[P@](=O)(OC[C@H]1O[C@@H](n2ccc(=O)[nH]c2=O)[C@](C)(F)[C@H]1O)Oc1ccccc1		-8.68% (inactive)
COC(=O)[C@H](CCCN=C(N)N)NS(=O)(=O)c1ccc(C)cc1		12.6% (inactive)
CC(C)(O)[C@H]1CC[C@@](C)([C@H]2[C@@H](O)C[C@@]3(C)[C@@H]4C[C@H](O[C@@H]5O[C@H](CO)[C@@H](O)[C@H](O)[C@@H]5O)[C@H]5C(C)(C)[C@@H](O[C@@H]6OC[C@@H](O)[C@H](O)[C@@H]6O)CC[C@@]56C[C@@]46CC[C@]23C)O1		5.1% (inactive)
CCCCCCCCCCCCc1ccc(S(=O)(=O)Nc2nncs2)cc1		-4.2% (inactive)
OCCNC1CCCc2c1[nH]c1ccc(-c3ccccc3)cc21 (stereo not given)		-6.89% (inactive)
CC(C)N(CC[C@H](c1ccccc1)c1cc(CO)ccc1O)C(C)C		8.98% (inactive)
CCc1cc(C(C)=NOCc2ccc(C3CCCCC3)c(C(F)(F)F)c2)ccc1CN1CC(C(=O)O)C1		10.6% (inactive)
CC(C)C[C@H](NC(=O)[C@@H](NC(=O)c1cccc(-c2ccccc2)n1)[C@@H](C)O)B(O)O	466 nM (active)	
C[C@@H](Oc1ccc2[nH]nc(C=Cc3cnn(CCO)c3)c2c1)c1c(Cl)cncc1Cl	18600 nM (active)	
CCC(C)CCCCC(=O)N[C@@H](CCN)C(=O)NC(C(=O)N[C@H](CCN)C(=O)N[C@@H]1CCNC(=O)C([C@@H](C)O)NC(=O)[C@@H](CCN)NC(=O)[C@@H](CCN)NC(=O)[C@@H](CC(C)C)NC(=O)[C@H](Cc2ccccc2)NC(=O)[C@H](CCN)NC1=O)[C@@H](C)O (stereo partly drawn) ({Octanoyl(6-Me)}-[Dab][ξThr(3R)][dDab][dDab][Dab]F[dL][dDab][dDab][ξThr(3R)]; lactam 4-C)		0.738% (inactive)
C[C@H]1C[C@H]2[C@@H]3CCC4=CC(=O)C=C[C@]4(C)[C@@H]3C(=O)C[C@]2(C)[C@@]1(O)C(=O)CO		6.42% (inactive)
CCCNS(=O)(=O)Nc1ncnc(OCCOc2ncc(Br)cn2)c1-c1ccc(Br)cc1		8.47% (inactive)
